# HT1080 IDH1KD tx – HT-1080 IDH1 knockdown cell toxicity (counter line); HT-1080 IDH1 knockdown viability, ATP luminescence, 48 h; Potency, µM (doses to about 46.1 µM), most hits filed as cytotoxic; 360,000 tested, 2% active
#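 IDH1KD HT-1080 cells, 750/well, RPMI + 5% FBS; compound pinned after 2 h settling; 48 h, 37 °C; CellTiter-Glo luminescence; % activity normalised to DMSO and no-cell wells; curves fitted, classed by r2 and efficacy.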
# HT1080NT lethal – kills 2HG-producing HT-1080-NT fibrosarcoma cells; HT-1080-NT fibrosarcoma viability, CellTiter-Glo ATP luminescence, 48 h; Potency, µM (titrated, usually from 46.1 µM), usual class: cytotoxic; 360,000 tested, 1.6% active; AID 686970;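 further: NT is the 2HG producing partner of a matched IDH1 knockdown line; nearly all actives have a fitted effect of over 55% in size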
#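 A 48-hour cytotoxicity screen used HT-1080-NT cells plated 2 hours before compound delivery. ATP-based CellTiter-Glo luminescence measured viability, normalized to DMSO and no-cell controls.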
# TDP1 cell noCPT – qHTS for Inhibitors of human tyrosyl-DNA phosphodiesterase 1 (TDP1): qHTS in cells in absence of CPT | 420,000 tested, 15% active | Potency, µM (highest dose often 46.2 µM), usual class: inhibitors | DT40 Tdp1-/- hTDP1 cells, no CPT, ATP luminescence, 48 h; further: nearly all actives have a fitted effect of over 55% in size
#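 Seeded 400 DT40-hTDP1 cells/well (vehicle DMSO, no 20 nM CPT); pinned compounds; ≥48 hr at 37 °C; CellTiter-Glo luminescence as viability measure.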
# IL1B secr inh – inhibitors of inflammasome signaling (IL-1 beta secretion); THP-1 LPS/ATP IL-1B secretion, AlphaLISA, 16 h; stronger effect = lower value; activity change, % at 57.5 µM; 360,000 tested, 4.7% active; AID 743279; in the data active means activity change below about -50%; inconclusive means mostly about -30% to -49%
#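 Secreted IL-1B measured by AlphaLISA bead assay after 16 h compound exposure of THP-1 cells; compounds (final up to 57.5 uM) added 1 h before LPS (250 ng/mL) and ATP (1.25 mM) stimulation; lower signal means less secretion.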
# DT40 TDP1 CPT – growth inhibition of DT40 Tdp1-/-;hTDP1 cells with camptothecin (screen for TDP1 inhibitors); Potency, µM (top dose mostly 46.2 µM), actives largely listed as inhibitors; 420,000 tested, 12% active; chicken DT40 Tdp1-/-;hTDP1 cells + 20 nM CPT, ATP luminescence, 48 h; AID 686979; further: nearly all actives have a fitted effect of over 55% in size
#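 Chicken DT40 Tdp1-/- cells complemented with human TDP1, 400 cells/well, exposed to compounds plus 20 nM camptothecin for at least 48 h at 37 C; viability read as ATP content by CellTiter-Glo luminescence.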
# A number is an active result; . = inactive; ? = inconclusive; / = no result given; ! = a repeat was not active; [ ] = remark or other dose. An excerpt weighted towards active compounds, which were near 19% of everything screened. Unless noted, the call rests on the fitted dose curve; in most records, active means well fitted curve in the direction sought with a large enough effect; inconclusive means small, poorly fitted or top-dose-only effect, or another doubt; inactive means no such curve, though single readings can be large; an effect the other way counts as inactive or inconclusive.
SMILES,HT1080 IDH1KD tx,HT1080NT lethal,TDP1 cell noCPT,IL1B secr inh,DT40 TDP1 CPT
O=S(=O)(NCc1ccccc1Cl)c1ccc(N2CCCCS2(=O)=O)cc1,/,/,21µM,/,16µM
Cc1cc(Cl)ccc1NC(=O)C1CCN(c2nnc(-n3c(C)ccc3C)s2)CC1,/,/,21µM,/,?
CCCCNc1c(-c2cccc(SC3CCCCC3)c2)nc2ccc(Cl)cn12,.,.,?,.,?
O=C(COC(=O)c1ccc[n+]([O-])c1)Nc1ccc(Cl)cc1[N+](=O)[O-],.,.,.,.,.
O=C(NC1CCN(Cc2ccccc2)CC1)c1cc(S(=O)(=O)Nc2ccc(F)cc2)ccc1Cl,.,.,14.6µM,-68.5,23.1µM
CCOC(=O)N1CCN(C2=Nc3cccc4cccc2c34)CC1,.,.,.,/,.
COc1cccc(Oc2ccc(C(F)(F)F)cc2NC(=O)CCc2nc3ccccc3c(=O)[nH]2)c1,.,.,18µM,.,16µM
COc1ccc(Cl)cc1-n1c(N)c(C(N)=O)sc1=S,.,.,21µM,.,16µM
CCCCNc1ncnc2[nH]ncc12,.,.,.,.,?
CCc1ccc2oc(C(=O)NCC(c3ccc(OC)cc3)N3CCCCC3)c(C)c2c1 (stereo not given),.,.,16µM,.,23µM
CCCCNc1c(-c2ccc(SC3CCCCC3)cc2)nc2ccccn12,?,?,23µM!,-73!,23µM
COc1ccc(CN(C)C(=O)c2cccc(NC(=O)CC3SC(N4CCCCC4)=NC3=O)c2)c(OC)c1 (stereo not given),.,?,5.2µM,-55,5.2µM
COCCNC(=S)N1CCC(c2nc(-c3ccc(N(C)C)cc3)no2)CC1,.,.,?,.,.
OC(CN1C2=NCCN2c2ccccc21)c1ccc2c(c1)OCO2 (stereo not given),?,?,23µM,.,?
O=C(CSc1ccsc1[N+](=O)[O-])NCCc1ccc(Cl)cc1,.,.,.,.,?
CCOC(=O)C1(Cc2cccc(OC)c2)CCCN(C(=O)CCc2cccnc2)C1 (stereo not given),.,.,.,.,.
COc1ccccc1NC(=O)Nc1nn(C)c2cccc(N(C)C)c12,.,.,16.4µM,?,14.6µM
CC1(C(=O)Nc2ccc3c(c2)OCCO3)CCN1C(=O)c1ccccc1CCc1ccccc1 (stereo not given),.,.,?,.,29.1µM
O=C(c1ccc(Cl)c(NC2=NC3CS(=O)(=O)CC3S2)c1)N1CCN(c2ccc(F)cc2)CC1 (stereo not given),.,.,.,.,.
CC1(CC(=O)O)C(=O)N=C2C=CC=CN21 (stereo not given),.,.,.,.,.
C=CCn1c(COc2ccc(Cl)cc2)nnc1SCC(=O)N1CC(=O)Nc2ccccc21,.,.,.,.,.
Cc1ccc(NC(=O)CN(C)C(=O)Cc2ccc3c(c2)CCC3)cc1,.,.,.,.,?
CCc1ccccc1OCC(=O)Nc1cc(S(=O)(=O)N2CCOCC2)ccc1N1CCCCC1,.,?,7.3µM,.,23µM
O=C(CN1C(=O)CCc2cc(S(=O)(=O)N3CCOCC3)ccc21)NCc1ccc(F)cc1,/,/,.,/,.
Cc1ccccc1C(=O)OCn1nnc2ccccc2c1=O,.,.,.,.,.
SMILES,HT1080 IDH1KD tx,HT1080NT lethal,TDP1 cell noCPT,IL1B secr inh,DT40 TDP1 CPT
Cc1cccc(OCCc2c(C)[nH]c(=S)[nH]c2=O)c1,?,?,16µM,.,?
Cc1ccc(OCCSc2nc3ncnc(N)c3[nH]2)cc1,.,.,?,.,8.2µM
Cc1cc(C)nc(SCC(=O)Nc2ccc(S(=O)(=O)N3CCCCC3)cc2)n1,.,.,?,.,?
COc1cc(OC)cc(-c2cc3nc(C)c(CCC(=O)Nc4ccccc4OC)c(C)n3n2)c1,/,/,23µM,/,?
COc1cccc(-c2nnc(-c3ccccc3NC(=O)c3cccc(C(F)(F)F)c3)o2)c1,/,/,.,/,.
COc1ccc(NC(=O)Cc2coc3cc(C)cc(C)c23)c(OC)c1,/,/,?,/,21µM
CN(C)c1cc2c3ccccc3n(C)c2cc1N,.,.,.,.,.
COc1cccc(/C=N/NC(=O)c2cc3c(OC)cccc3[nH]2)c1O,?,?,6.5µM,.,5.2µM
O=C1CC(Cc2ccc(Cl)cc2)C(=O)N1c1ccncc1 (stereo not given),.,.,.,.,.
Cc1cccn2c(=O)c(-c3nnn[nH]3)cnc12,/,/,.,/,.
c1ccc(-c2nc3ccccc3[nH]2)cc1,.,.,.,.,?
COc1c(C)cc(Br)cc1C(=O)Nc1ccc(N2CCN(S(C)(=O)=O)CC2)cc1,.,.,.,.,?
OCCN1CCN(c2cc(-c3ccc4ccccc4c3)nc3ccnn23)CC1,.,.,?,.,18.4µM
CCCOc1ccc(CNC(=O)C(CC)n2nc(C)c3sc4ccccc4c3c2=O)cc1 (stereo not given),/,/,23µM,/,21µM
Cc1ccc(OCC(=O)Nc2c(C(=O)c3ccccc3)oc3ccccc23)cc1C,/,/,.,/,.
COc1ccccc1NC(=O)CSc1nc2n[nH]c(C)c2c(=N)n1-c1ccccc1Cl,?,.[9.24 µM],25.9µM,.,23.1µM
CCOC(=O)C1(Cc2ccccc2C(F)(F)F)CCN(Cc2ccon2)CC1,.,.,15µM,.,?
COc1ccc(CNC(=O)CN2C(=O)CSc3ccc(S(=O)(=O)N4CCOCC4)cc32)c(OC)c1,.,.,.,.,.
Cc1ccc(Nc2nnc(SCC(=O)c3ccc(Br)s3)s2)c(C)c1,.,.,?,?,.
O=C(Nc1ccccc1)N1CC2(CCN(C(=O)c3ccncc3)CC2)C1,/,/,.,/,.
Cc1c(CNCCCc2ccccc2)c(C(=O)O)c(C)n1Cc1cccc(Cl)c1,/,/,21µM,/,?
CCOC(=O)c1cccc(NC(=O)c2cc3c(=O)n(C)c4ccccc4c3n2C)c1,/,/,20.6µM,/,?
C=CCN(C)CC/C=C1\c2ccccc2CSc2ccccc21,.,?,?,.,?
CC1(C)Nc2ccc(O)cc2-c2c1ssc2=S,.,.,2.1µM,.,0.73µM
CCn1c(SCC(=O)N2CCCCC2)nc2c([nH]c3ccccc32)c1=O,.,.,.,.,.
